Assay outcomes: PubChem, several laboratories
FAK blocker – inhibitors of human focal adhesion kinase; inhibition, %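 (tested at 7 µM)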; biochemical FAK kinase activity assay; Q05397; hit rate 0.84% among 97,000
JNK3 blocker – inhibitors of human JNK3 kinase | purified JNK3 kinase activity, HTS | P53779 | AID 746 | hit rate 0.61% among 60,000 | inhibition, % at 8 µM; in the data active = inhibition above about 17%
Plk1 PBD FP – blocks phosphopeptide binding to human Plk1 polo box domain; P53350; hit rate 0.13% among 97,000; inhibition, %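 (tested at about 20 µM)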; Plk1 PBD phosphopeptide binding, fluorescence polarization; in the data active = inhibition above about 34%, passing the limit was not always enough
ROCK2 inh – blocks human Rho kinase 2 activity. O75116. purified ROCK2, Kinase-Glo ATP depletion luminescence. inhibition, % at 6 µM. hit rate 0.35% among 60,000. AID 604;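 active = inhibition above the screen-wide mean inhibition plus 3 SD, cut at about 18% in these data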
PKA inh – blocks human protein kinase A activity. PKA Kemptide phosphorylation, Kinase-Glo ATP luminescence. inhibition, % at 6 µM. hit rate 0.1% among 65,000. AID 524;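 active = inhibition above the screen-wide mean inhibition plus 3 SD, cut at about 21% in these data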
PLK1 kinase inh – PLK1 (human) kinase inhibition | P53350 | recombinant PLK1 kinase, TR-FRET peptide phosphorylation | inhibition, % at 10 µM | hit rate 0.53% among 97,000 | AID 619;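 active = inhibition of 50% or more in the single-concentration screen; inactive = inhibition below 50%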
FAK inh confirm – confirmation of human focal adhesion kinase (FAK) inhibitors; shares compounds with FAK blocker; FAK kinase biochemical inhibition assay; inhibition, % at 7 µM; hit rate 28% among 750
Large screens that a line does not name were inactive (follow-up assays come after a bar, where shown). The list is not random: actives were taken first. Their share in the collection is about 1.5%. Cut-off read from the data, not from the text of the source, unless noted: active = inhibition above about 19%; inactive = the rest.

c1coc(-c2nnc3sc(Cc4cccs4)nn23)c1	FAK blocker 25.1 | FAK inh confirm inactive
CCc1ccc2nc(SCC(=O)N(CC)CC)c(C#N)cc2c1	FAK blocker 40.7 | FAK inh confirm 27.1
Clc1ccc2[nH]c3c(NCC4CCCO4)ncnc3c2c1 (stereo not given)	FAK blocker 21.6 | FAK inh confirm inactive
CCOC(=O)c1c(C)nc(C)c(C(=O)OCC)c1-c1ccc(OC)cc1	none (no result: JNK3 blocker, ROCK2 inh, PKA inh)
Cc1ccc2oc(-c3cccc(NC(=S)NC(=O)/C=C/c4ccco4)c3)nc2c1	none (no result: JNK3 blocker, ROCK2 inh, PKA inh)
Clc1ccc2[nH]c3c(NCCN4CCOCC4)ncnc3c2c1	none (no result: FAK blocker, Plk1 PBD FP, PLK1 kinase inh)
Cc1cccn2c(=O)c3cc(C(=O)N4CCc5ccccc54)n(C)c3nc12	none (no result: FAK blocker, Plk1 PBD FP, PLK1 kinase inh)
CS(=O)(=O)N(CC(=O)Nc1cccc(Cl)c1)c1ccccc1Cl	none (no result: JNK3 blocker, ROCK2 inh, PKA inh)
COc1nnc(-c2ccc(N3CCCCC3)c(NC(C)=O)c2)c2ccccc12	FAK blocker 20.3 (no result: JNK3 blocker, ROCK2 inh, PKA inh) | FAK inh confirm 19.5
COC(=O)c1ccc(C(=O)OC)c(NC(=O)c2oc(C)nc2C)c1	none (no result: FAK blocker, Plk1 PBD FP, PLK1 kinase inh)
CCOc1ccc(S(=O)(=O)NCC2CCCO2)c2cccnc12 (stereo not given)	none
N#Cc1nc(-c2ccccc2)oc1NCc1ccco1	FAK blocker 20.6 (no result: JNK3 blocker, ROCK2 inh, PKA inh) | FAK inh confirm inactive
C[N+]1(C)CCC(=C2c3ccccc3CC(=O)c3sccc32)CC1	FAK blocker 27.4 (no result: JNK3 blocker, ROCK2 inh, PKA inh) | FAK inh confirm inactive
Cc1cc2nnc(SC(C)C#N)n2c2ccccc12 (stereo not given)	FAK blocker 35.1 | FAK inh confirm inactive
CCOc1ccc2nc(SCC#N)c(C#N)cc2c1	FAK blocker 20.1 | FAK inh confirm inactive
Cn1c(Sc2ccc(Br)cc2)c(C=O)c2ccccc21	none (no result: JNK3 blocker, ROCK2 inh, PKA inh)
Nc1nc(Nc2ccccc2Br)nc(C(F)(F)F)n1	none (no result: FAK blocker, Plk1 PBD FP, PLK1 kinase inh)
Cc1ccc(NC(=O)CN2C(=O)S/C(=C/c3ccc(-c4cc(C(=O)O)ccc4C)o3)C2=O)cc1C	FAK blocker 75.1 (no result: JNK3 blocker, ROCK2 inh, PKA inh) | FAK inh confirm inactive
COc1ccc(O)c(/C=N/NC(=O)c2ccc(OCc3cccc(Br)c3)cc2)c1	FAK blocker 18.8 (no result: JNK3 blocker, ROCK2 inh, PKA inh) | FAK inh confirm inactive
CCCc1nc2n[nH]c(N)c2c2c1CCCC2	FAK blocker 21.4 | FAK inh confirm inactive
COc1ccc(C(=O)N2CC3(CC(c4cccc([N+](=O)[O-])c4)=NO3)C[C@H]2C(=O)NCC(N)=O)cc1 (stereo not given in full)	none (no result: JNK3 blocker, ROCK2 inh, PKA inh)
COc1ccc(-c2oc3ncn(CCN4CCOCC4)c(=N)c3c2-c2ccc(OC)cc2)cc1	FAK blocker 19.6 | FAK inh confirm inactive
OC(CN1C2=NCCN2c2ccccc21)c1ccccc1 (stereo not given)	none
COc1ccc(-c2oc3ncnc(NCCCN4CCOCC4)c3c2-c2ccc(OC)cc2)cc1	FAK blocker 34.4 | FAK inh confirm inactive
COc1ccc(-c2nnn(CCc3nn[nH]n3)n2)cc1	none (no result: JNK3 blocker, ROCK2 inh, PKA inh)
CSc1nc(NCc2ccccc2)c2c3c(sc2n1)CN(C)CC3	FAK blocker 21.1 (no result: JNK3 blocker, ROCK2 inh, PKA inh) | FAK inh confirm inactive
CCc1c(C)nc(SCC(=O)c2cccs2)c(C#N)c1C	FAK blocker 30.4 (no result: JNK3 blocker, ROCK2 inh, PKA inh) | FAK inh confirm 25.9
Cc1ccc(-c2csc(NC(=O)CSc3ncn(-c4ccccc4)n3)n2)cc1	none
CC(=O)n1nc(-c2cccc(C)c2)nc1SCC(=O)Nc1ccccc1	FAK blocker 19.1 (no result: JNK3 blocker, ROCK2 inh, PKA inh) | FAK inh confirm inactive
COc1cc2cc(CN(Cc3nnnn3Cc3ccco3)C3CCCCC3)c(=O)[nH]c2cc1OC	none
O=c1[nH]c(Nc2ccc(F)cc2)cc2ccccc12	FAK blocker 35.7 (no result: JNK3 blocker, ROCK2 inh, PKA inh) | FAK inh confirm inactive
COCCNC(=O)CS(=O)Cc1nc(-c2ccc(Cl)cc2)oc1C (stereo not given)	none
COc1ccc(-c2oc3ncnc(NCCN4CCOCC4)c3c2-c2ccc(OC)cc2)cc1	FAK blocker 20.8 | FAK inh confirm inactive
COc1ccccc1S(=O)(=O)Cc1ccc(C(=O)N2CCN(c3ccc(C)cc3)C(C)C2)o1 (stereo not given)	none (no result: FAK blocker, Plk1 PBD FP, PLK1 kinase inh)
O=C(O)CCC(=O)Nc1ccccc1C(=O)NC1CCCCC1	none
O=c1oc2ccccc2cc1-c1nc2ccccc2o1	none (no result: JNK3 blocker, ROCK2 inh, PKA inh)
CN=C1S/C(=C\c2cc(C)n(-c3ccccc3F)c2C)C(=O)N1C	FAK blocker 20.9 (no result: JNK3 blocker, ROCK2 inh, PKA inh) | FAK inh confirm inactive
c1ccc2c(c1)ncn2-c1ccc(-c2ccnc(-c3ccncc3)n2)cc1	FAK blocker 29.3 (no result: JNK3 blocker, ROCK2 inh, PKA inh) | FAK inh confirm inactive
O=C(CSCc1ccc(F)cc1)N1CCN(c2ccc(F)cc2)CC1	none (no result: JNK3 blocker, ROCK2 inh, PKA inh)
CCCn1c(SCC(=O)Nc2ccc(OC)cc2)nnc1-c1ccncc1	none (no result: JNK3 blocker, ROCK2 inh, PKA inh)
O=[N+]([O-])c1cc(/C=N\Nc2nccs2)ccc1O	FAK blocker 91.3 (no result: JNK3 blocker, ROCK2 inh, PKA inh) | FAK inh confirm 71.8
